This is an account of results in paper PMC7862700, “An all-to-all approach to the identification of sequence-specific readers for epigenetic DNA modifications on cytosine”.

Assay in all cases: DAPPL (digital affinity profiling via proximity ligation, sequencing); 10 mM Tris-HCl pH 7.5, 50 mM NaCl, 1 mM DTT, 4% glycerol, room temperature, 30 min; GST-TFs on glutathione beads, 16-mer random dsDNA library, 0.1% formaldehyde crosslink after washing; high values mean tight binding
One assay has as its target T1, FLI1 (Homo sapiens, UniProt Q01543 1-452).
T1 sequence: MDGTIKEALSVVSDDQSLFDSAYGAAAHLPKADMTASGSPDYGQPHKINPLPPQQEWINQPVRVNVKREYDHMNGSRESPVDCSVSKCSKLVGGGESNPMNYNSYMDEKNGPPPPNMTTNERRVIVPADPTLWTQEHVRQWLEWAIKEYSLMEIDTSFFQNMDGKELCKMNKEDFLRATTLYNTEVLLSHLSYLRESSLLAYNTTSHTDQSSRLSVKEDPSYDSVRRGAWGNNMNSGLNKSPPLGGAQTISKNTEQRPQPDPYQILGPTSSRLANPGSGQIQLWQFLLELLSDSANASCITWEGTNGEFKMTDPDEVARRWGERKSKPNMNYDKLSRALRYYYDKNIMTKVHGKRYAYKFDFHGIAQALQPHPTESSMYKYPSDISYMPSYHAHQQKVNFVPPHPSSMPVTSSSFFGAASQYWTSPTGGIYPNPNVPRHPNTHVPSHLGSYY
Conditions: protein: recombinant; tags: N-terminal GST; dsDNA, one strand shown. An outline of the steps: (§1)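 In yeast, human transcription factors were expressed with a GST fusion, then pulled down on glutathione beads and given DNA barcodes. Pooled with a tag-only sample, they were exposed to 200 nmole of a 16-mer random double-stranded DNA library (Tris/NaCl/DTT/glycerol buffer, room temperature, 30 min), washed, crosslinked with 0.1% formaldehyde, proximity-ligated using BsaI/T4 ligase for 1 h at 37 °C, PCR-amplified and read on an Illumina NextSeq500. Each hexamer's frequency of reads for a factor, divided by the matching frequency for the tag-only sample, gives the binding signal.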

The next assay has as its target T2, ELK1 (Homo sapiens, UniProt P19419 1-428).
T2 sequence: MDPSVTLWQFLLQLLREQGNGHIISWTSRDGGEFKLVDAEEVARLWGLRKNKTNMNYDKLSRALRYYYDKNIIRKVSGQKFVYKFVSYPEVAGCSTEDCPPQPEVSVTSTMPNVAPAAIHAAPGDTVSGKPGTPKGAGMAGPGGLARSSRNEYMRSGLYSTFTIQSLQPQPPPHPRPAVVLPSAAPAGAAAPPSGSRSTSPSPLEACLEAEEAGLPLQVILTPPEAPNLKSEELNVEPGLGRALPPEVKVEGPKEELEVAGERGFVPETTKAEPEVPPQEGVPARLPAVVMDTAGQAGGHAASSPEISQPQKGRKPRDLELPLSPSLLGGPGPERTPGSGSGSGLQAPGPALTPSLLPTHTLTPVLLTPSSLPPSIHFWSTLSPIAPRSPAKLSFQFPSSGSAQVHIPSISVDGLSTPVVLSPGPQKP
Conditions: protein: recombinant; tags: N-terminal GST; dsDNA, one strand shown. In outline: as §1

The target of a further assay is T3, GABPA (Homo sapiens, UniProt Q06546 1-454).
T3 sequence: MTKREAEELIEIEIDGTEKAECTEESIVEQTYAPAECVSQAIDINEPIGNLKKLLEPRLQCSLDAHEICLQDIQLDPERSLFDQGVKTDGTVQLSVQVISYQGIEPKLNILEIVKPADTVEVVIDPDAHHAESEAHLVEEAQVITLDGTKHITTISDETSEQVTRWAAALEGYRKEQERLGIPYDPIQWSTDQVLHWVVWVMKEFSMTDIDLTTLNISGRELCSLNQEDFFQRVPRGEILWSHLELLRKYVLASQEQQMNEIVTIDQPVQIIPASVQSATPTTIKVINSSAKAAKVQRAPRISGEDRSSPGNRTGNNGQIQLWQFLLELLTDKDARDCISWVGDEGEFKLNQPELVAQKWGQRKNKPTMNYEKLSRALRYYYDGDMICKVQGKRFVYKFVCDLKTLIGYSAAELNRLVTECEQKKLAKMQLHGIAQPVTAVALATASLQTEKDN
Conditions: protein: recombinant; tags: N-terminal GST; dsDNA, one strand shown. An outline of the steps:
as §1

The next assay concerns the target T4, ERG (Homo sapiens, UniProt P11308 1-479).
T4 sequence: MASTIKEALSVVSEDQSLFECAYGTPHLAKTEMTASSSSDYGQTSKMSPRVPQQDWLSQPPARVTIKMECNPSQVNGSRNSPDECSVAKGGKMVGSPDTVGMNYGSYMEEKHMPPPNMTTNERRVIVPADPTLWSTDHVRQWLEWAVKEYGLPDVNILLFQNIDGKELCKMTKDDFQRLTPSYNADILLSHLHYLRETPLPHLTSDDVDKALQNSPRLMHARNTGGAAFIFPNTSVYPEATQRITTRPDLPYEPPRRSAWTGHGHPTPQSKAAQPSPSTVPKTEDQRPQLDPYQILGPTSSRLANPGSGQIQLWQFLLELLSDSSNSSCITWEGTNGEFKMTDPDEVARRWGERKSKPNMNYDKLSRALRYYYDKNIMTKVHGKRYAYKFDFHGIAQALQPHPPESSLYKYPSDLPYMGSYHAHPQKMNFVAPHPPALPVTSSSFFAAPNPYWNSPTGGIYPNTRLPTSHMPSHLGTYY
Conditions: protein: recombinant; tags: N-terminal GST; dsDNA, one strand shown. An outline of the steps:
as §1

The target of a further assay is ELF1 (Homo sapiens, UniProt P32519 1-619). The following applies: protein: recombinant; tags: N-terminal GST; dsDNA, one strand shown. In outline: as §1
For another assay, the target named is T5, EHF (Homo sapiens, UniProt Q9NZC4 1-300).
T5 sequence: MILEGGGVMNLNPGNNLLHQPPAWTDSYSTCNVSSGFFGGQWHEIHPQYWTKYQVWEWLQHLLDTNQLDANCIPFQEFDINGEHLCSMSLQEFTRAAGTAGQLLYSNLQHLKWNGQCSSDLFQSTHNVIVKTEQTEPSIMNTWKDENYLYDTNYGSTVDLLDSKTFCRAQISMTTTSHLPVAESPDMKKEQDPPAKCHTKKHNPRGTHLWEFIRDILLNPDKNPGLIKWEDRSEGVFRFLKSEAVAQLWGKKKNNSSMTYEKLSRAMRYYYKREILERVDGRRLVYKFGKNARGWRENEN
Conditions: protein: recombinant; tags: N-terminal GST; dsDNA, one strand shown. An outline of the steps: as §1

In a further assay the target is SPI1 (Homo sapiens, UniProt P17947 1-270). The following applies: protein: recombinant; tags: N-terminal GST; dsDNA, one strand shown. An outline of the steps: as §1
The next assay deals with SPIB (Homo sapiens, UniProt Q01892 1-262). Conditions: protein: recombinant; tags: N-terminal GST; dsDNA, one strand shown. In outline:
as §1

The target of the next assay is T6, ELK3 (Homo sapiens, UniProt P41970 1-407).
T6 sequence: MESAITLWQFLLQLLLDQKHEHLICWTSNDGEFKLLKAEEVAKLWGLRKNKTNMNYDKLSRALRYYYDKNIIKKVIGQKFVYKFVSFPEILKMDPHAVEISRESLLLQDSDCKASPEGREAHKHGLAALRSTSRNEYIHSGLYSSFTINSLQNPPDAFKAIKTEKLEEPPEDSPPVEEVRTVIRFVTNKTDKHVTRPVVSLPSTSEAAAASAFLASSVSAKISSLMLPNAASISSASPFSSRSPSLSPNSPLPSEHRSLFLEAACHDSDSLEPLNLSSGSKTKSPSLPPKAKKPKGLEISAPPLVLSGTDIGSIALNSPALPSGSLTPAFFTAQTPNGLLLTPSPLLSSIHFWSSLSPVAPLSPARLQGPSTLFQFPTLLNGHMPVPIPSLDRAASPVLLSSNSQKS
Conditions: protein: recombinant; tags: N-terminal GST; dsDNA, one strand shown. An outline of the steps:
as §1

For another assay, the target named is T7, FEV (Homo sapiens, UniProt Q99581 1-238).
T7 sequence: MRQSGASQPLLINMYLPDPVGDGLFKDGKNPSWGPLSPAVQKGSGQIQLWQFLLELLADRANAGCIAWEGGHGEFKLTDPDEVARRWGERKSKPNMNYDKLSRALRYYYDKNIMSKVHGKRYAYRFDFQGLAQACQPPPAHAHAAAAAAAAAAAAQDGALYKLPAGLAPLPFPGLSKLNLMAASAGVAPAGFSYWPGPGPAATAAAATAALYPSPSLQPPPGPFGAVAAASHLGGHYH
Conditions: protein: recombinant; tags: N-terminal GST; dsDNA, one strand shown. An outline of the steps: as §1

Another assay concerns the target ETV5 (Homo sapiens, UniProt P41161 1-510). Conditions: protein: recombinant; tags: N-terminal GST; dsDNA, one strand shown. In outline: as §1
Another assay concerns the target HSF1 (Homo sapiens, UniProt Q00613 1-529). Conditions: protein: recombinant; tags: N-terminal GST; chain copies: 3; dsDNA, one strand shown. In outline:
as §1

In the next assay the target is T8, SPIC (Homo sapiens, UniProt Q8N5J4 1-248).
T8 sequence: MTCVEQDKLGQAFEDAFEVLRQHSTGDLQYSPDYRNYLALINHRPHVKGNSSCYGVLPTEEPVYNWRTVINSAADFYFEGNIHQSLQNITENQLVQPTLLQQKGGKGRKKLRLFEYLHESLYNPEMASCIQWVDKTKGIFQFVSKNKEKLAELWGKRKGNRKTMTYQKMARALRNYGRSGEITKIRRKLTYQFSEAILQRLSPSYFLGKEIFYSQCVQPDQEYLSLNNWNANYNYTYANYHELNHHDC
Conditions: protein: recombinant; tags: N-terminal GST; dsDNA, one strand shown. In outline: as §1

In a further assay the target is ELF4 (Homo sapiens, UniProt Q99607 1-663). Conditions: protein: recombinant; tags: N-terminal GST; dsDNA, one strand shown. In outline: as §1
In another assay the target is T9, ELK4 (Homo sapiens, UniProt P28324-2 1-405).
T9 sequence: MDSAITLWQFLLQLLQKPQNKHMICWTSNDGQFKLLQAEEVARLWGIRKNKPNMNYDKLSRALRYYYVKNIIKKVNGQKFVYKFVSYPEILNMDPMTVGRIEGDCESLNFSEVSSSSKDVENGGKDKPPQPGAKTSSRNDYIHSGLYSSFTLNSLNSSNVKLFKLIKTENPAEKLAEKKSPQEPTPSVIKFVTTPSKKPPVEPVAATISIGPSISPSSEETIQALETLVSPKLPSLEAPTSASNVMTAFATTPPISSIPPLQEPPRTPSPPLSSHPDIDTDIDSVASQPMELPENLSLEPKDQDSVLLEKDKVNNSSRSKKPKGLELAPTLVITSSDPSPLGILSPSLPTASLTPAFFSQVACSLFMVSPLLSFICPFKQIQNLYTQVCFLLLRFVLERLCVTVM
The following applies: protein: recombinant; tags: N-terminal GST; dsDNA, one strand shown. In outline:
as §1

The target of another assay is T10, ETV2 (Homo sapiens, UniProt O00321 1-342).
T10 sequence: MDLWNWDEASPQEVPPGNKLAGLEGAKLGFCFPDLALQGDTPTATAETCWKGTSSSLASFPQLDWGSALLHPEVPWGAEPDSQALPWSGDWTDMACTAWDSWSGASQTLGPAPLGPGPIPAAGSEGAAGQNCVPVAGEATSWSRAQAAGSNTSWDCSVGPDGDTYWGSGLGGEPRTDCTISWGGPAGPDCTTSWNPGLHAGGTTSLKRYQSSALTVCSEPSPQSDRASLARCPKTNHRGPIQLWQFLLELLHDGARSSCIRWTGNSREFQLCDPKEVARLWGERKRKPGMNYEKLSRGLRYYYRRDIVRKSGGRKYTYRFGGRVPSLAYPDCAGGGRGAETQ
The following applies: protein: recombinant; tags: N-terminal GST; dsDNA, one strand shown. In outline: as §1

The target of a further assay is T11, ELF3 (Homo sapiens, UniProt P78545 1-371).
T11 sequence: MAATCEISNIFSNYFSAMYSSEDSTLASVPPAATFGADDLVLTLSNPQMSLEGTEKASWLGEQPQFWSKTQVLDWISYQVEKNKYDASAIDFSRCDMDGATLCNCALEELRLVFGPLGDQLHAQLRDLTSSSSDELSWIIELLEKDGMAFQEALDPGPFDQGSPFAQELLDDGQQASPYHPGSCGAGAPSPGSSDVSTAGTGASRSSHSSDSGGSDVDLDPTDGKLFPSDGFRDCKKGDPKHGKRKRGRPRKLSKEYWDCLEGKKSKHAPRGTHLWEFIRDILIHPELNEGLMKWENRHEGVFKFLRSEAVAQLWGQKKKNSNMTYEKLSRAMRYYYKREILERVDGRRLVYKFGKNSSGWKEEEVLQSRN
The following applies: protein: recombinant; tags: N-terminal GST; dsDNA, one strand shown. In outline:
as §1

The target in a further assay is CRX (Homo sapiens, UniProt O43186 1-299). Conditions: protein: recombinant; tags: N-terminal GST; dsDNA, one strand shown. An outline of the steps:
as §1

The next assay deals with ETV1 (Homo sapiens, UniProt P50549 1-477). The following applies: protein: recombinant; tags: N-terminal GST; dsDNA, one strand shown. In outline: as §1
Sequence of ETV1 (P50549 whole entry): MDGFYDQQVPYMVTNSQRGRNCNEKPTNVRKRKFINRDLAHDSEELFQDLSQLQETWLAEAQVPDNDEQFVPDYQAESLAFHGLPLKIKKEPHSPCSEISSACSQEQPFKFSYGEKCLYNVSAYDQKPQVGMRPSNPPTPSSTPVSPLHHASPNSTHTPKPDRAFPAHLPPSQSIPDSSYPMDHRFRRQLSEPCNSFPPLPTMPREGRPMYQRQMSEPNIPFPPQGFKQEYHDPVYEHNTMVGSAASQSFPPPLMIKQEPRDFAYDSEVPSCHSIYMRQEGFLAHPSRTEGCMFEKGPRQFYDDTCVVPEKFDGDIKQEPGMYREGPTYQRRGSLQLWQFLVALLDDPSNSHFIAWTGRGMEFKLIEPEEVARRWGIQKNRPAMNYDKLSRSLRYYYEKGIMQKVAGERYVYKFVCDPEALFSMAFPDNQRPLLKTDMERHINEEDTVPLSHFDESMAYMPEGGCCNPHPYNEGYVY

Sequence of ETV5 (P41161 whole entry): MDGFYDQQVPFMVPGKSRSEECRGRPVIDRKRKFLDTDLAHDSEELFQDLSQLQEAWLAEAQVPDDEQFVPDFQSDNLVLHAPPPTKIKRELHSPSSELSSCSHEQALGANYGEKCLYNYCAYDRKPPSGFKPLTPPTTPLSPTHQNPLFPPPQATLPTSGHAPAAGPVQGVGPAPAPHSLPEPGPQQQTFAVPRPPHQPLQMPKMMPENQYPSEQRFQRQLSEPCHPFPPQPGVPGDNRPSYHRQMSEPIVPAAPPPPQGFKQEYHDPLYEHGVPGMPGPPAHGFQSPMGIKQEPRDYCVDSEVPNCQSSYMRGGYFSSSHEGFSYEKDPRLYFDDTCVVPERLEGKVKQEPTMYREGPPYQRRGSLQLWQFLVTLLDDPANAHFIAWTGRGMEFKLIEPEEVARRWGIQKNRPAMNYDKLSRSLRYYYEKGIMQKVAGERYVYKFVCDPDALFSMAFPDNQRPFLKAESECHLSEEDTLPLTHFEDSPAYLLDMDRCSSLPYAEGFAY
Sequence of CRX (O43186 whole entry): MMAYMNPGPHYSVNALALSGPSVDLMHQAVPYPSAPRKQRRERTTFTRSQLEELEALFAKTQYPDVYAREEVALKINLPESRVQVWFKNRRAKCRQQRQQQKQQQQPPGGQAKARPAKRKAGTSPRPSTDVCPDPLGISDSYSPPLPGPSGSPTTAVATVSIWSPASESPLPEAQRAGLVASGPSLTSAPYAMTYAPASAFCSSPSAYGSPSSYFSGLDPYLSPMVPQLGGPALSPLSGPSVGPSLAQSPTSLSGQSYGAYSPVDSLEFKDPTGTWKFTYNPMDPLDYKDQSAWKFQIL
Sequence of HSF1 (Q00613 whole entry): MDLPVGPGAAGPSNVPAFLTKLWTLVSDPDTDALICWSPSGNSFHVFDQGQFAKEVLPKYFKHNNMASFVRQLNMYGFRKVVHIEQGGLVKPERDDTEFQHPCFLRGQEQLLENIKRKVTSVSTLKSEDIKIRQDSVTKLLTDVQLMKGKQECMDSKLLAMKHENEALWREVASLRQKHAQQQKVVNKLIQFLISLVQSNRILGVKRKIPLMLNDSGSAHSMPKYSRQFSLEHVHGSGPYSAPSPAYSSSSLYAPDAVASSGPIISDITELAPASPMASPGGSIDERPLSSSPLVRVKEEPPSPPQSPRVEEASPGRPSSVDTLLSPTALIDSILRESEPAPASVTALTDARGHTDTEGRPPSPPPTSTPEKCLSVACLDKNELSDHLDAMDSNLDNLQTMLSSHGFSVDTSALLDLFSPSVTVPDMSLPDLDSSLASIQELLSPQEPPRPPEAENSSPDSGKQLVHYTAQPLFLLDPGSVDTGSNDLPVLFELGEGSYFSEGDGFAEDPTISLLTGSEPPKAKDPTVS
Sequence of ELF4 (Q99607 whole entry): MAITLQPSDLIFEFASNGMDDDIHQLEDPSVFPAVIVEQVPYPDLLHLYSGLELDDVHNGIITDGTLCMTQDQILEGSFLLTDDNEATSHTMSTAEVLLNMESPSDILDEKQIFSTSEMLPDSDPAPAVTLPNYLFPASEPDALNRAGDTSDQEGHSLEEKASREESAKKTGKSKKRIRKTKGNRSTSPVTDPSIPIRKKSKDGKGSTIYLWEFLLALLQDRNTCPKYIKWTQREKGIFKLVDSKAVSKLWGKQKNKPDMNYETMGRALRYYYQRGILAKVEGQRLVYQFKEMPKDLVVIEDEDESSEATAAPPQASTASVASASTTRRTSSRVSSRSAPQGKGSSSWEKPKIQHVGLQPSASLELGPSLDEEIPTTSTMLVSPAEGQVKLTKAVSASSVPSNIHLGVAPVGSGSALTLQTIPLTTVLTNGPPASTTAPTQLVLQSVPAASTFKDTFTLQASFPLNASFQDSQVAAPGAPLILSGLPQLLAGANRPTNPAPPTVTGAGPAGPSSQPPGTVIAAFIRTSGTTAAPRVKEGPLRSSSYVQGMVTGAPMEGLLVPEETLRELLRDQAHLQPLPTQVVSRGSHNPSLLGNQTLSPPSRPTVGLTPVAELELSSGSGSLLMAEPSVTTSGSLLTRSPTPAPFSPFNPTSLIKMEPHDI
Sequence of ELF1 (P32519 whole entry): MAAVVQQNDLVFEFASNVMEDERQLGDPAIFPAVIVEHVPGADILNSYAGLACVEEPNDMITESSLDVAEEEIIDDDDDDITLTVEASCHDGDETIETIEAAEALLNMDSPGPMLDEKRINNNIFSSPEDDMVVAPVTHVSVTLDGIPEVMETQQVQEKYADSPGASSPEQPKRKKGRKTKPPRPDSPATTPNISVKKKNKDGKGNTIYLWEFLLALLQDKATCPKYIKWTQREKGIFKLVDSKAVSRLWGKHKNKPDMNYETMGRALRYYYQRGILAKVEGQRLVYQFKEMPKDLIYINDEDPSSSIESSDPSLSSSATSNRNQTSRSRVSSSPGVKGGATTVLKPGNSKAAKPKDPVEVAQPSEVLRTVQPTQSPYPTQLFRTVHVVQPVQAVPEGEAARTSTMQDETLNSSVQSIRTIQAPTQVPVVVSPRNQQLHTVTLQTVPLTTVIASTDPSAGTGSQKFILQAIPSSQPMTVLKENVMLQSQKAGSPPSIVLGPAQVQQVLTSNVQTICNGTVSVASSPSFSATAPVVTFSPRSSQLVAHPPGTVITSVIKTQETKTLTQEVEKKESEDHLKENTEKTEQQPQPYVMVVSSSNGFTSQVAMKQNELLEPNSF
Sequence of SPIB (Q01892 whole entry): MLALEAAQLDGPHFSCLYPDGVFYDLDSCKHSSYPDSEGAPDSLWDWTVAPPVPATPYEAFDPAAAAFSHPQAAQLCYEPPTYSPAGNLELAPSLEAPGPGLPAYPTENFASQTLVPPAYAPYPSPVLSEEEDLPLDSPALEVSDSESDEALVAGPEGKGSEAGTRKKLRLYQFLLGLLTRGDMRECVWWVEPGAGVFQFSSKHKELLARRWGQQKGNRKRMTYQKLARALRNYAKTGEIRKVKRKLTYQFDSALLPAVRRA

Turning to GGAATT, the binding signal with FLI1 is 1.14 fold enrichment (6-mer frequency, TF over GST control); with ELK1, 1.1 fold enrichment (6-mer frequency, TF over GST control); with GABPA it was 1 fold enrichment (6-mer frequency, TF over GST control); with ERG, 1.12 fold enrichment (6-mer frequency, TF over GST control); with ELF1 it was 1.07 fold enrichment (6-mer frequency, TF over GST control); in the assay with EHF, 1.24 fold enrichment (6-mer frequency, TF over GST control). Also, the binding signal in the assay with SPI1 was 1.16 fold enrichment (6-mer frequency, TF over GST control); with SPIB, 1.18 fold enrichment (6-mer frequency, TF over GST control); in the assay with ELK3 it was 1.24 fold enrichment (6-mer frequency, TF over GST control); in the assay with FEV it was 1.17 fold enrichment (6-mer frequency, TF over GST control); in the assay with ETV5, 1.21 fold enrichment (6-mer frequency, TF over GST control); in the assay with HSF1, 1.45 fold enrichment (6-mer frequency, TF over GST control). The binding signal in the assay with SPIC was 1.11 fold enrichment (6-mer frequency, TF over GST control); in the assay with ELF4 it was 1.07 fold enrichment (6-mer frequency, TF over GST control); with ELK4, 1.1 fold enrichment (6-mer frequency, TF over GST control); with ETV2 it was 1.13 fold enrichment (6-mer frequency, TF over GST control); with ELF3, 1.12 fold enrichment (6-mer frequency, TF over GST control); with CRX, 1.46 fold enrichment (6-mer frequency, TF over GST control). The binding signal with ETV1 is 1.18 fold enrichment (6-mer frequency, TF over GST control).
